HTT cytoprotect = qHTS Multiplex Assay to Identify Dual Action Probes in a Cell Model of Huntington: Cytoprotection (ATP); PC12 HTT-Q103 induced, cytoprotection, ATP luminescence, 40 h; Potency, µM (top dose mostly 56.4 µM), for inactives: cytoprotection (ATP increase), hits mostly activators; hit rate 0.14% among 230,000; AID 1471, 2008; note: potency is the fitted concentration of half-maximal effect; % of control where 0% means no effect; nearly all actives have a fitted effect of over 45% in size
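Huntington model: PC12 line, ecdysone-inducible HTTQ103 exon1–GFP, tebufenozide 100 nM. Test articles in a dose series. Endpoint luminescence from cellular ATP.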
IMPase inh = qHTS Assay for Identifying the Cell-Membrane Permeable IMPase Inhibitors; 120,000 tested, under 10 active; inhibition (IP1 accumulation), % at 46.1 µM; Inositol monophosphatase 1 (Rattus norvegicus), P97697; CHO-M1 cells, IP1 accumulation, HTRF TR-FRET ratio; AID 901, 2007; active = well fitted curve in the direction sought with a large enough effect in the signal ratio, not every such curve was filed as active; inconclusive = small, poorly fitted or top-dose-only effect, or a change in a side signal; inactive = no such curve, though single readings can be large or run the other way; the % refers to the signal ratio;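 note: cells stimulated with carbachol in lithium chloride buffer; plate controls were DMSO basal wells for no effect and reference inhibitor wells for full effect; higher means more IMPase inhibition seen as more IP1 and lower FRET ratio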
Target sequence (P97697 whole entry, looked up): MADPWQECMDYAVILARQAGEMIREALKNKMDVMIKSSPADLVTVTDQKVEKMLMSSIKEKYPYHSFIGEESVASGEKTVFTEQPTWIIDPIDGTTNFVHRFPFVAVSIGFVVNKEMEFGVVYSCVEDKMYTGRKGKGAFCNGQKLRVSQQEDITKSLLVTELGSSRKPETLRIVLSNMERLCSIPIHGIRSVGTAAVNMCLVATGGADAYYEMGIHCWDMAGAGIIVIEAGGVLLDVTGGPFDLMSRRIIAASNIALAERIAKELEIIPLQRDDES
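CHO-M1 cells (CHO stably expressing M1 receptor), compound up to 46 uM final, stimulated with carbachol (50 uM as added) in buffer with 50mM LiCl, pH 7.4, 30 min at 37C. Cytosolic IP1 read by TR-FRET; AC50 from Hill fits.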
HTT aggregate = qHTS Multiplex Assay to Identify Dual Action Probes in a Cell Model of Huntington: Aggregate Formation (GFP); PC12 HttQ103-GFP aggregates, Acumen cytometry, 40 h; Potency, µM (doses to about 46.1 µM), without a hit: at the top dose activity change, negative = inhibition, actives largely listed as inhibitors; hit rate 1.1% among 220,000; note: potency is the fitted concentration of half-maximal effect; % is set by controls: 0 for no effect and ±100 for the full control effect; nearly all actives have a fitted effect of over 60% in size
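Aggregate formation scored by laser-scanning cytometer (488 excitation, 500–530 emission) in lysed PC12 cells expressing Q103-GFP after 100 nM tebufenozide induction; library tested in dose series, with ATPLite reagent added in the multiplex.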
ALDH1A1 inh = qHTS Assay for Inhibitors of Aldehyde Dehydrogenase 1 (ALDH1A1); Aldehyde dehydrogenase 1A1 (Homo sapiens), P00352; Purified ALDH1A1, NADH fluorescence, propionaldehyde substrate; Potency, µM (highest dose often 75.3 µM), for the others: top-dose activity, negative = inhibition, hits mostly inhibitors; hit rate 7.3% among 220,000; active = well fitted inhibition curve with a large enough effect, not every such curve was filed as active; inconclusive = small, poorly fitted or top-dose-only effect, or another doubt; inactive = no such curve, though single readings can be large or run the other way;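 note: potency is the fitted concentration of half-maximal effect; plate controls were no enzyme wells and a reference inhibitor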
Target sequence (P00352 whole entry, looked up): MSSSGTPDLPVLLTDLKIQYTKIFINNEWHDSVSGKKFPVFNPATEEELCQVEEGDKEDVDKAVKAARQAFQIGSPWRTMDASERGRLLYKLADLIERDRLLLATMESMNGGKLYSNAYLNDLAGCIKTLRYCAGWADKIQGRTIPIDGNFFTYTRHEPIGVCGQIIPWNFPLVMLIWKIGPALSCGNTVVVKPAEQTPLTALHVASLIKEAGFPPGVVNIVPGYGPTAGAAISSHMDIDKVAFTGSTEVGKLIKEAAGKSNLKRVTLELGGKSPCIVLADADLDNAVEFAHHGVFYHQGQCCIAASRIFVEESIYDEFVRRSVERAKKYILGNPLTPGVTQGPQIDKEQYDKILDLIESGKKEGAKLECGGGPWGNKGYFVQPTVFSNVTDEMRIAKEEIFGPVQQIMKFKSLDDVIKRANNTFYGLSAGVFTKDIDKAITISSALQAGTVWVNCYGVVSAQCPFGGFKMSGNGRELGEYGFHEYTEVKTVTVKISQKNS
HPGD inh = qHTS Assay for Inhibitors of HPGD (15-Hydroxyprostaglandin Dehydrogenase). 15-hydroxyprostaglandin dehydrogenase [NAD(+)] (Homo sapiens), P15428. purified HPGD, NADH fluorescence kinetic, PGE2 substrate. Potency, µM, without a hit: top-dose activity change, negative = inhibition, actives largely listed as inhibitors. hit rate 4.3% among 150,000; active = well fitted inhibition curve with a large enough effect, not every such curve was filed as active; inconclusive = small, poorly fitted or top-dose-only effect, or another doubt; inactive = no such curve, though single readings can be large or run the other way; note: potency is the fitted concentration of half-maximal effect; % is set by controls: 0 for no effect and ±100 for the full control effect
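NADH formation kinetics: reaction with 30 uM PGE2 and 1 mM NAD+ (final), 20 nM enzyme, Tris-HCl pH 8 with Tween 20, after 15 min compound preincubation at room temperature. Fluorescence change, last versus first of five reads.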
IMPase Li cell = qHTS Assay for Identifying the Cell-Membrane Permeable IMPase Inhibitors: Potentiation with Lithium; CHO-M1 cells, IP1 TR-FRET (IP-One), carbachol + lithium; Potency, µM (highest dose often 59.4 µM), for the others: at the highest dose activity, negative = IMPase inhibition, hits mostly inhibitors; hit rate 0.35% among 210,000; AID 1457, 2008;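 note: IP1 builds up when IMPase is blocked and the TR-FRET signal falls; potency is the fitted concentration of half-maximal effect; plate controls were basal vehicle for no effect and high inhibitor control for full effect; nearly all actives have a fitted effect of over 50% in size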
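IP1 accumulation measured by competitive TR-FRET in lysed CHO-M1 cells after 30 min compound exposure at 37C, with a small lithium addition to potentiate weak responses. Hill-equation AC50 from ratio and donor-channel data.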
An asterisk follows results filed as active; u = inconclusive; x = no result shown; [ ] = another dose, or the depositor's remark. Sampled rows, rich in hits. Any-hit rate of the full collection: about 9.4%. Unless noted, calls come from the whole dose curve; as a rule, active = well fitted curve in the direction sought with a large enough effect; inconclusive = small, poorly fitted or top-dose-only effect, or another doubt; inactive = no such curve, though single readings can be large; an effect the other way counts as inactive or inconclusive.

SMILES | HTT cytoprotect | IMPase inh | HTT aggregate | ALDH1A1 inh | HPGD inh | IMPase Li cell
COc1cccc(N2CCN(C3CC(=O)N(c4ccc(F)c(Cl)c4)C3=O)CC2)c1 (configuration not stated) | -22%[0.074 µM] | 11 | 4% | 3.5µM* | -28% | 50%[38.3 µM]
CC(=O)c1cccc(NC(=O)COC(=O)c2cccc(N3C(=O)c4ccccc4C3=O)c2)c1 | 1%[10 µM] | x | 10% | 14µM* | -12% | 16%
Cc1ccc2nc(/C(C#N)=C/c3ccc(-c4cccc([N+](=O)[O-])c4)o3)[nH]c2c1 | -51%[10 µM] | x | u | u | 25µM* | 0%
COc1cc(C)ccc1OCCOc1c(Cl)cc(Cl)cc1Cl | -11% | 5 | 19% | 6% | x | x
O=C(NC1(C(F)(F)F)NC(=O)N(CCc2ccccc2)C1=O)c1ccccc1F (configuration not stated) | x | -3 | x | x | x | x
CN(C)CCCN(C(=O)c1ccc2c(c1)CCCC2)c1nc2ccc(Cl)cc2s1 | -10%[10 µM] | -8 | -23% | 14µM* | -17% | 25%
O=C(O)c1ccccc1-c1ccccc1C(=O)Nc1ccc2c(c1)Cc1ccccc1-2 | -2%[10 µM] | x | x | 8%[13.5 µM] | -4% | -8%
O=C1CC(=C(c2ccccc2)c2ccccc2)C(=O)N1CCCCN1CCN(c2cccc(Cl)c2)CC1 | -38% | 6 | u | 0% | -5% | 25%[38.3 µM]
CC(C)C(N)C(=O)O (configuration not stated) | -19% | x | x | -7% | x | -7%
Cc1cccc([C@H]2[C@@H]3C=CC(C)C[C@@H]3C(=O)N2Cc2ccccc2)c1 (some centres not stated) | x | x | x | u | -20% | 22%
COc1ccc(OC)c(CCNC(=O)CSc2ccsc2[N+](=O)[O-])c1 | 15%[10 µM] | x | 0%[9.22 µM] | 13µM* | x | 7%
COC(=O)c1ccc(-n2c(C)cc(C(=O)COC(=O)CNS(=O)(=O)c3ccc(C)cc3)c2C)cc1 | 39%[10 µM] | x | -13% | u | -9% | 10%
C[N+](C)(C)c1ncnc2c1ncn2[C@@H]1C[C@H](O)[C@@H](CO)O1 | -8%[10 µM] | x | x | -2%[13.5 µM] | -8% | -9%
CC(=O)C1C(=O)CC(C)(O)C(C(C)=O)C1c1ccc(N(C)C)cc1 (configuration not stated) | -8% | -8 | -11% | 3.2µM* | 0% | 29%[38.3 µM]
C=CCNc1nc(-c2sc(NC(=O)CC)nc2C)cs1 | -19%[10 µM] | 8 | u | u | -22% | 15%
Cc1onc(-c2c(F)cccc2Cl)c1C(=O)NC1C(=O)N2C1SC(C)(C)C2C(=O)O (configuration not stated) | 26% | x | -2% | x | x | x
Cc1ccc2nc(NC(=S)NC(=O)c3ccco3)sc2c1 | x | x | 1% | u | -17% | 13µM*
Cc1noc(C)c1C(=O)N1CCC2(CCN(C(=O)NC(C)C)CC2)CC1 | 17% | x | x | 8% | -7% | 0%
COc1ccc(C(=O)CCN2CCN(c3ccccc3OC)CC2)cc1 | x | x | u | 0.14µM* | x | 16%
CCC(CC)NC(=O)CON=C1c2ccccc2-c2ccccc21 | -6%[10 µM] | 4 | 9% | 4% | 7.9µM* | 0%
COc1cc(/C=N/n2cnnc2)ccc1OS(=O)(=O)c1ccccc1[N+](=O)[O-] | -6%[0.074 µM] | x | 8% | -12% | -20% | 12%
Nc1ccc(N2CCCCCC2)cc1 | -37% | 4 | u | 7.9µM* | -11% | 66%[38.3 µM]
COc1ccc(Cn2nnnc2C(c2cccs2)N2CCCCCC2)cc1 (configuration not stated) | 8%[10 µM] | u | u | 13µM* | -16% | 25%
CN(Cc1ccco1)c1ncncc1-c1cccc(NS(C)(=O)=O)c1 | -47% | x | x | u | x | -29%
Cc1ccc(CNC(=O)CCCCn2c(=O)c3ccccc3n(Cc3c(C)cc(C)cc3C)c2=O)cc1 | x | 1 | x | x | x | x
SMILES | HTT cytoprotect | IMPase inh | HTT aggregate | ALDH1A1 inh | HPGD inh | IMPase Li cell
CCOC(=O)c1sc(N2N=C(C)/C(=C\c3ccc(OCC(=O)OC)cc3)C2=O)nc1C | 21%[10 µM] | -3 | 24% | 14µM* | 28µM* | 7%
COc1ccccc1CNc1nc(-c2ccccc2CN(C)C)nc2ccccc12 | -93% | x | x | -2% | -5% | 13%
CCOC(=O)c1c(-c2ccc(C)o2)csc1NC(=O)CN1CCC(C(N)=O)CC1 | -38% | x | 9% | 25µM* | x | 4%
FC(F)(F)c1ccccc1-c1ccc2ncnc(NC3CCNCC3)c2c1 | -63% | x | x | 9% | -7% | 12%
Cc1ccc(C(=O)Nc2nc(=O)n(C(=O)c3ccccc3C)s2)cc1 | 18µM* | 7 | x | u | -12% | 38%[38.3 µM]
O=C(O)c1ccc(CN2C(=O)CSC2=S)cc1 | u | 2 | u | 13µM* | -21% | -2%[38.3 µM]
O=C(Cc1cccs1)N/N=C/C=C\c1ccco1 | 3%[10 µM] | 8 | u | 25µM* | -20% | 0%
NC1=NC(=Nc2cccc(S(N)(=O)=O)c2)c2ccccc21 | 4%[10 µM] | x | 5%[9.22 µM] | 3% | x | x
Cc1ccc(-c2nnc(SCC(=O)N3CCOCC3)nc2-c2ccc(C)cc2)cc1 | -35% | 9 | -2% | u | 18µM* | -3%[38.3 µM]
CN1CCN(c2ccc([N+](=O)[O-])cc2C(=O)c2ccc(Br)cc2)CC1 | -66% | 13 | 3% | 28µM* | -12% | 0%[38.3 µM]
CCCn1c(O)c(N=Nc2ccc3ccccc3n2)c2ccccc21 | -82%[10 µM] | x | u | -13% | -6% | 8%
O=C(c1ccccc1)c1ccccc1N1C(=O)C=CC1=O | -15%[10 µM] | x | -17%[9.22 µM] | 3.2µM* | x | x
COc1cccc(/C=N/NC(=O)CNC(=O)C2COc3ccccc3O2)c1O (configuration not stated) | 34%[10 µM] | x | 13µM* | -1% | -15% | -5%
O=C(NNC(=S)NC(=O)c1sc2ccccc2c1Cl)c1ccc(Cl)cc1 | 22%[1.9 µM] | -5 | -13% | 28µM* | -24% | -28%
COC(=O)[C@H](Cc1ccccc1)NC(=O)[C@H]1C[C@@H]1[C@H](NC(=O)OCc1ccccc1)c1ccccc1 | -6% | x | x | -4% | -6% | 9%
O=C(O)[C@H]1[C@H]2C[C@H]3c4[nH]c5ccccc5c4CCN3C[C@@H]2CC[C@@H]1O | -33%[1.9 µM] | 0 | x | 1% | -26% | 11%
O=C(O)CC/C=C\C[C@@H]1CO[C@H](c2ccccc2Cl)O[C@@H]1c1ccccc1O | 3% | 3 | x | 0% | -3% | 10%
COc1cccc2c(SCC(=O)N/N=C/c3ccc(O)cc3O)cc(C)nc12 | -43% | x | -22% | 28µM* | x | 22%
